CHO-K1 Ca PAM: nonselective calcium activators in parental CHO-K1 cells, primary screen, counter-screen for M1 PAM project, cell-based, Fluo-8 calcium fluorescence, full deck, 1536-well; activation, % at 3 µM; ATP EC20; 0% at ATP EC20, 100% at ATP max; 360,000 compounds, 0.02% hits;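 active = activation above the run cutoff, the mean activation of all test compounds plus 3 SD, cut at about 40% in these data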;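 note: peak over basal fluorescence ratio in a 140 s read after ATP addition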
ANO1 activ: TMEM16A chloride channel activators or potentiators, primary screen, cell-based, HTS | AID 623877, 2012 | 340,000 compounds, 0.3% hits | B-score at 10 µM | HEK293 TMEM16A/YFP-H148Q/I152L, iodide quench fluorescence; active compounds read low | Anoctamin-1 (Mus musculus), Q8BHY3;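 active = fluorescence-ratio B-score plate-corrected deviation score at least 3 library SD below zero, with starting fluorescence score within 5 deviations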;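 note: channel opened by trigger with iodide after compound preincubation; score built on the fluorescence ratio of max minus min over baseline; more negative score means more quench and so TMEM16A activation or potentiation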
ANO1 block: TMEM16A chloride channel inhibitors, primary screen, cell-based, HTS | 310,000 compounds, 1.2% hits | AID 588511, 2011 | HEK293 TMEM16A/YFP iodide influx fluorescence, ionomycin | normalized B-score (activity score, 25-100; higher = stronger inhibition) at 10 µM | Anoctamin-1 (Mus musculus), Q8BHY3;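 active = ratio plate-corrected score three or more library SD toward inhibition, starting fluorescence score within five deviations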;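 note: score derived from kinetic fluorescence span divided by baseline fluorescence per well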
NTR1 ag: agonists of human NTR1, primary screen, imaging, U2OS cells, beta-arrestin-GFP, high content; Neurotensin receptor type 1 (Homo sapiens), P30989; NTR1-U2OS beta-arrestin-GFP spot imaging, agonist mode; activation, % at 20 µM; 330,000 compounds, 0.17% hits; AID 493036, 2011;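 active = activation at or above 40% of the spot to cytoplasm intensity ratio, with at least 20 cells analyzed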;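 note: 0% = DMSO without peptide and 100% = 100 nM NTR1 peptide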
Target sequence (P30989 whole entry, looked up): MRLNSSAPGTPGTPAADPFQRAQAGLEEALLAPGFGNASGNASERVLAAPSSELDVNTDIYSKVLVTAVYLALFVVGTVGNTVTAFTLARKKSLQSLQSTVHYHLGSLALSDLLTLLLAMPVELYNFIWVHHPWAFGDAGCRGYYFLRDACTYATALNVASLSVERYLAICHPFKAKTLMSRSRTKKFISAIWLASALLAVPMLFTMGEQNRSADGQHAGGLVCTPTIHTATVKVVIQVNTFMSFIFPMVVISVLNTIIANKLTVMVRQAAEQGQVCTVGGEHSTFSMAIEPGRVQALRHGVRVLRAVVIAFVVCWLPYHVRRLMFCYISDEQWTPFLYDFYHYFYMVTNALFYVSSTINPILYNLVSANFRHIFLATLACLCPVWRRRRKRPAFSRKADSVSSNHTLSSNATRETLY
CHO-K1 Ca antag: M1 antagonist counterscreen hit in parental CHO-K1 cells; inhibition, % at 3 µM; 360,000 compounds, 0.6% hits; ATP-induced calcium, Fluo-8 fluorescence;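 active = inhibition above a per-plate cutoff, the plate's mean sample inhibition plus 3 SD, cut at about 24% in these data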;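 note: 0% = DMSO plus EC80 ATP and 100% = DMSO alone without ATP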
M1 ag parental: counter-screen for M1 agonists: effect in parental CHO-K1 cells. Fluo-8 calcium fluorescence; scaled to maximal ATP response, vehicle zero. activation, % at 3 µM. 360,000 compounds, 0.48% hits; in the data active = activation above about 15%;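 note: untransfected CHO-K1 host cells lacking M1 receptor as counterscreen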
TMEM16A reconf: TMEM16A chloride channel inhibitors, confirmation, cell-based, re-confirmation; shares compounds with ANO1 block; HEK293 TMEM16A/YFP-H148Q, iodide quench fluorescence; ionomycin added to raise cell calcium; inhibition, % at 10 µM; 2,300 compounds, 39% hits; AID 652189, 2013;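 active = mean duplicate percent inhibition, scaled so buffer wells are 0 and the reference blocker 100, over three buffer SD above buffer mean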
HEK293 Ca mobil: calcium mobilization in TMEM16A/YFP HEK293 cells, confirmation, counter-screen for TMEM16A inhibitor project. Fluo4 calcium mobilization. 2,300 compounds, 2% hits. shares compounds with ANO1 block. AID 652231, 2013. calcium response (% of ionomycin), % at 10 µM;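 active = duplicate-averaged calcium signal over 20% of the ionomycin maximum, relative to buffer baseline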;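 note: each well's signal is peak minus trough fluorescence divided by its pre-addition baseline; 0% = buffer wells and 100% = ionomycin wells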
YFP-HEK293 quench: iodide YFP quench changes in parental YFP-HEK293, counter-screen for TMEM16A inhibitor project, cell-based | shares compounds with ANO1 block | ionomycin | YFP ratio F(max-min)/F0 at 10 µM | 2,300 tested, under 10 active | AID 652233, 2013;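 active = yellow fluorescent protein signal ratio exceeding the buffer control mean by over 5 SD of those controls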;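 note: ratio is mean of duplicate wells from kinetic YFP trace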
ClC-1 rat inh: ClC-1 chloride channel inhibition, selectivity assay for TMEM16A inhibitor project, cell-based, voltage-dependent ClC-1; shares compounds with ANO1 block; CHO ClC-1-YFP, iodide influx fluorescence quench; iodide control reads 0, buffer control 100; ratio percent, % at 10 µM; 2,300 tested, under 10 active; AID 652236, 2013;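 active = duplicate-mean ratio percent above the mean of iodide-only control wells, which defines zero, plus 5 of their SD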;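 note: higher percent means stronger block of ClC-1 iodide influx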
* = called active by the depositor; i = inactive; · = no result given. Rows were chosen to be rich in hits. Some 2.2% of all compounds tested hit in one or more screens of this group.

SMILES	CHO-K1 Ca PAM	ANO1 activ	ANO1 block	NTR1 ag	CHO-K1 Ca antag	M1 ag parental	TMEM16A reconf	HEK293 Ca mobil	YFP-HEK293 quench	ClC-1 rat inh
CCC(=O)NCCc1nc2cc(NC(=O)c3ccccc3Cl)ccc2n1C	5.1	i	i	-2.0	-9.8	0.9	·	·	·	·
O=C(CC1Sc2ccccc2NC1=O)OCc1cc(=O)oc2cc(O)ccc12 (stereo not given)	8.9	i	25*	4.9	-3.0	6.7	31.5%*	i	-0.704	-22.0
Cc1cccc(C)c1OCc1cc(C(=O)N2CCN(c3ccc(F)cc3)CC2)no1	-4.2	i	25*	1.6	13.9	-0.1	24.0%*	i	-1.12	-1.5
CC(=O)c1ccc(NS(=O)(=O)c2ccc(CC(C)C)cc2)cc1	5.9	i	100*	-0.8	-3.4	7.2	53.5%*	i	-1.07	-5.5
Cc1ccc(C(=O)N(Cc2nc3ccccc3c(=O)[nH]2)C2CCCC2)cc1	3.6	i	100*	2.0	4.2	0.3	i	i	-1.04	-12.0
Cc1ccccc1Oc1ccc2c(c1)[C@@H]1C[C@H](N(C)C(=O)c3ccco3)[C@H]([C@H](C)O)C(=O)N1CC2	20.5	·	·	·	-9.9	0.9	·	·	·	·
CCCCNC(=O)C1(C)CCN1C(=O)c1cccc(OC(F)(F)F)c1 (stereo not given)	4.3	·	·	·	-4.6	0.4	·	·	·	·
COc1ccccc1CNc1ncnc2sccc12	-18.6	i	25*	0.2	17.2	10.6	i	i	-0.886	-15.0
Cc1c(C)n(CC(O)CSc2ccccc2)c2ccccc12 (stereo not given)	14.6	·	·	·	-24.5	0.6	·	·	·	·
Cc1sc2nc(CSC(C)C(=O)Nc3ccc(C#N)cc3)[nH]c(=O)c2c1C (stereo not given)	-21.1	i	25*	-0.1	-3.4	0.1	i	23.0%*	-1.05	-2.5
COc1ccc(COC(=O)c2ccc(Cl)c(S(=O)(=O)N3CC(C)OC(C)C3)c2)cc1 (stereo not given)	16.8	i	25*	1.5	-11.2	0.6	16.0%*	i	-1.01	-7.0
COc1ccccc1Nc1ncnc2ccc(C)cc12	-0.2	i	i	-0.9	-1.4	0.1	·	·	·	·
COc1c(CC=C(C)C)c(O)cc2oc(=O)c3c4ccc(O)cc4oc3c12	0.4	·	i	11.2	-3.3	-0.1	·	·	·	·
O=S(=O)(Nc1nc2ccccc2s1)c1ccc(Cl)s1	15.1	i	100*	2.6	-3.9	5.6	30.5%*	i	-0.848	-16.0
Cc1ccc(Cl)cc1N1CCN(C(=O)C2CCC(=O)N(C3CCCCCC3)C2)CC1 (stereo not given)	-11.6	i	100*	3.3	2.2	3.9	18.5%*	i	-1.25	-16.5
COc1ccc(C2C3=C(CC(C)(C)CC3=O)Nc3n[nH]c(C)c32)cc1 (stereo not given)	7.1	i	100*	-0.2	-1.1	-0.1	i	i	-1	-8.0
O=C(CN1CCN(c2ccc(F)cc2)CC1)NCC1CCCO1 (stereo not given)	3.1	i	i	-0.8	2.0	-0.3	·	·	·	·
CCCCCCCCNc1ncnc2ccccc12	-6.2	i	100*	0.2	39.3*	11.2	38.0%*	i	-1	-35.5
CCCNC(=O)c1cc(C2CCCCN2C(=O)c2ccc(C(C)C)cc2)on1 (stereo not given)	8.3	·	·	·	-14.5	4.7	·	·	·	·
Cc1csc(SCC(=O)Nc2ccc(Cl)cn2)n1	2.3	i	i	-2.3	-12.1	0.3	·	·	·	·
